# Source: PubChem BioAssay AID651597 (National Center for Advancing Translational Sciences (NCATS), 2012)
# Hit rate of the full screen: of about 1,100 compounds, about 390 (35%) were called active. Another 30% or so got no clear call; they are omitted. Calls come from the whole dose curve; as a rule, active = well fitted inhibition curve with a large enough effect; inconclusive = small, poorly fitted or top-dose-only effect; inactive = flat fitted curve, though single readings scatter. The list shows a part of the results.
# Target: Luciferin 4-monooxygenase (Photinus pyralis) (UniProt P08659)
# Test: qHTS of Nrf2 Activators: Hit Validation in Secondary FLuc Assay; note: nearly all actives have a fitted effect of over 65% in size
# Conditions: firefly luciferase inhibition counter-screen, luminescence; series mostly up to 57.5 µM
# How it was run: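 Counter-screen on purified firefly luciferase with ATP and D-luciferin at Km concentrations; compounds flagged if they inhibit the enzyme, indicating possible reporter stabilization rather than ARE activation.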
# Potency is the fitted concentration of half-maximal effect.
row,Structure (SMILES),Potency
1,N/C(=N\OC(=O)c1ccco1)c1cccc(Br)c1,2.39 µM (active)
2,CCc1nc(N)c(C#N)c(-c2ccco2)c1C,inactive
3,O=C(Nc1nnc(-c2ccccc2F)s1)C1CCCO1 (stereo not drawn),10.7 µM (active)
4,CS/C(=C\C(=O)c1ccco1)Nc1ccccc1Cl,2.69 µM (active)
5,COc1cc2c(cc1NC(=O)c1ccco1)CCCC2,7.57 µM (active)
6,CCn1nc(C)c(Br)c1-c1nc(-c2cccc(C)c2)no1,inactive
7,COc1ccc(NC(=O)C2CC(=O)N/C(=N/N=C/c3ccco3)S2)cc1 (stereo not drawn),inactive
8,CCc1nn2c(-c3ccco3)ccnc2c1-c1ccccc1,inactive
9,COC(=O)C1=C(C)N(c2ccc(Br)cc2)C(=O)/C1=C\c1ccco1,inactive
10,Cn1c(NCc2ccc3occc3c2)nc2cc(-c3cccc(C(F)(F)F)c3)sc2c1=O,inactive
11,O=C(CCCCCCC(=O)Nc1ccccc1)NO,inactive
12,COC(=O)c1cc2nc(-c3ccccc3)cc(C(F)(F)F)n2n1,inactive
13,S=c1[nH]nc(-c2ccc(Cl)cc2)n1/N=C/C=C/c1ccco1,10.7 µM (active)
14,O=C(Nc1nc2ccsc2c(=O)s1)c1ccco1,10.7 µM (active)
15,CSc1nc2sc3c(c2c(=O)n1C)CCC(C)C3 (stereo not drawn),6.01 µM (active)
16,c1ccc(C2=Nn3c(nnc3-c3ccco3)SC2)cc1,26.9 µM (active)
17,N#C/C(=C\c1ccccc1)c1ccccn1,9.53 µM (active)
18,O=C(N/N=C/C=C/c1ccco1)c1cccc([N+](=O)[O-])c1,inactive
19,Cc1ccc(C(=O)Nc2nc(-c3ccco3)c(-c3ccco3)s2)o1,7.57 µM (active)
20,CCCn1nc([N+](=O)[O-])c(C(C#N)c2nc3ccccc3s2)c(Cl)c1=O (stereo not drawn),12 µM (active)
21,O=C(COCc1cc(-c2ccc(F)cc2)on1)Nc1cc(Cl)ccc1O,inactive
22,C=C(C)CNC(=S)N/N=C(\C)c1ccc(Cl)s1,inactive
23,CC1CCc2c(cc(-c3ccccc3)n2-c2ccc(C(=O)NC(C)C)cc2)C1 (stereo not drawn),inactive

row,Structure (SMILES),Potency
1,O=C(NC(=S)Nc1cccc2cccnc12)c1cccs1,0.953 µM (active)
2,CC(=O)Nc1ccc2nc(NC(=O)c3ccco3)sc2c1,2.39 µM (active)
3,O=[N+]([O-])c1cccc(/C=C/c2ccccn2)c1,10.7 µM (active)
4,c1ccc(CSc2nccc(-c3ccco3)n2)cc1,12 µM (active)
5,O=C(O)c1ccc(/C=C2\COc3ccccc3C2=O)cc1,9.53 µM (active)
6,O=C(Nc1nc2c(Cl)cccc2s1)c1ccc([N+](=O)[O-])o1,10.7 µM (active)
7,COC(=O)[C@@H]1Cc2c([nH]c3ccccc23)C(C)(C)N1C(=O)CCl,inactive
8,O=C(/C=C/c1ccc(-c2ccccc2[N+](=O)[O-])o1)c1ccccc1,5.36 µM (active)
9,COc1ccc(N(CCCN2C(=O)c3cccc4cccc(c34)C2=O)C(=O)c2cccc(OC)c2)cc1,inactive
10,O=[N+]([O-])c1cncc([N+](=O)[O-])c1Nc1cccc(O)c1,inactive
11,c1ccc(N2CC3CCc4ccccc4C3=N2)cc1 (stereo not drawn),3.01 µM (active)
12,Nc1c(C(=O)C2CC2)sc2nc(-c3cccs3)cc(C(F)(F)F)c12,inactive
13,CC(OC(=O)/C=C/c1ccc2ccccc2n1)C(=O)Nc1ccc(S(N)(=O)=O)cc1 (stereo not drawn),inactive
14,C(=Cc1cnnc2ccccc12)c1ccccc1,3.38 µM (active)
15,Clc1ccccc1NN=Cc1ccccn1,2.13 µM (active)
16,Cc1ccnc(SCC(=O)c2ccc(Br)cc2)c1C#N,6.01 µM (active)
17,O=C(Cn1cnc2ccccc21)N/N=C/C(Br)=C/c1ccccc1,inactive
18,Cc1ccsc1-c1ccnc(-n2cccc2)n1,15.1 µM (active)
19,CCOC(=O)CCn1c(=O)c2cccn2c2cccnc21,inactive
20,CS(=O)(=O)c1nc(S(=O)(=O)c2ccc(Cl)cc2)c(N2CCN(CCO)CC2)s1,inactive
21,O=C(NC(=S)Nc1ccc(Cl)cn1)c1cccs1,0.151 µM (active)
22,NC(=O)N/N=C/c1ccccc1OC(=O)c1ccccc1Br,10.7 µM (active)
23,Nc1ccccc1C=C1Cc2ccccc2C1=O,0.426 µM (active)

row,Structure (SMILES),Potency
1,FC(F)(F)c1ccccc1Cc1c(-c2ccccc2)nc2c3ccccc3ccn12,5.36 µM (active)
2,CSc1ccc(C2NN=C(c3ccccc3)S2)cc1 (stereo not drawn),0.0426 µM (active)
3,COc1ccc(Cl)cc1C(=O)O/N=C(\N)c1ccc(Cl)cc1,9.53 µM (active)
4,Cc1ccc(S(=O)(=O)CCSC(=N)N)cc1,inactive
5,CNc1ccc(-c2nc(-c3ccco3)no2)cc1[N+](=O)[O-],0.0849 µM (active)
6,Cc1cc(C)c(C#N)c(SCC(=O)c2ccccc2)n1,inactive
7,c1ccc(-c2noc(-c3cccc4ccccc34)n2)cc1,0.953 µM (active)
8,C#CCSc1nc(-c2cccs2)ccc1C#N,inactive
9,Cc1nc2sc(C(=O)c3ccccc3)c(N)c2c2c1CCCC2,1.9 µM (active)
10,O=C(/C=C/c1ccco1)Nc1ccc2nn(-c3ccccc3)nc2c1,9.53 µM (active)
11,O=c1cc(-c2ccccc2Cl)oc2c(Br)ccc(O)c12,2.39 µM (active)
12,Cc1[nH]c2ccccc2c1N=Nc1ccccc1F,19 µM (active)
13,COc1ccc(O)c(-c2cc(-c3ccc(F)cc3)n[nH]2)c1,4.78 µM (active)
14,N/C(=N\OC(=O)/C=C/c1ccccc1)c1cccnc1,5.36 µM (active)
15,Cc1c(Nc2nc3ccccc3n3cnnc23)cccc1[N+](=O)[O-],inactive
16,CC(C)Cc1cc(-c2ccco2)c(C#N)c(N)n1,inactive
17,Cc1n[nH]c(=S)n1/N=C/c1ccc(-c2ccccc2[N+](=O)[O-])o1,9.53 µM (active)
18,N=c1n(CCN2CCOCC2)c2ccccc2n1CC(=O)c1cccc([N+](=O)[O-])c1,inactive
19,N#Cc1ccccc1N/C=C/C(=O)c1ccc(Cl)cc1,0.12 µM (active)
20,COc1ccccc1CNC(=O)COC(=O)c1cc(-c2ccco2)nc2ccccc12,5.36 µM (active)
21,CCCn1c(-c2cccs2)nc2nc3ccccc3nc21,12 µM (active)
22,CC1(C)C2C/C(=N\O)C(C)(/[N+]([O-])=C/c3cccc([N+](=O)[O-])c3)CC21 (stereo not drawn),inactive
23,CC(=O)N(/N=C1\Sc2ccccc2C1=O)c1ccccc1,0.301 µM (active)

row,Structure (SMILES),Potency
1,Cc1cc2c(cc1C)N(C(=O)CCl)CC(=O)N2,inactive
2,Oc1ccccc1Nc1nc2ccccc2n2nnnc12,10.7 µM (active)
3,COC(=O)c1cc2c(s1)-c1cc(F)ccc1OC2,inactive
4,O=C1N/C(=N\N=C\c2ccco2)SC1Cc1ccccc1[N+](=O)[O-] (stereo not drawn),inactive
5,O=C(Nc1cccc([N+](=O)[O-])c1)Nc1cccs1,10.7 µM (active)
6,S=c1[nH]nc(COc2ccccc2)n1/N=C/C(Cl)=C/c1ccccc1,19 µM (active)
7,O=[N+]([O-])c1ccc(Cl)c(/C=N/n2c(-c3ccncc3)n[nH]c2=S)c1,1.9 µM (active)
8,COc1ccc(/C(N)=N/OC(=O)c2cccc([N+](=O)[O-])c2)cc1,1.51 µM (active)
9,Cn1c(SCC(=O)N/N=C/C=C\c2ccccc2[N+](=O)[O-])nc2ccccc21,inactive
10,C1=C(c2ccc(-c3ccccc3)cc2)Nc2ncnn2C1c1ccco1 (stereo not drawn),10.7 µM (active)
11,COC(=O)C1=C(C)N(C)C(=O)/C1=C\c1ccco1,inactive
12,CCOC(=O)N1CCc2c(sc3c2C(=O)NC(c2ccccc2)N3)C1 (stereo not drawn),6.75 µM (active)
13,O=C(Nc1ccccn1)c1csc2c1CCCC2,3.01 µM (active)
14,O=C(Nc1cccnc1)C1(F)C(F)(F)C(F)(F)C(F)(F)C(F)(F)C1(F)F,inactive
15,Cc1cc(C)c(C#N)c(OCC(=O)c2ccc(Br)cc2)n1,inactive
16,CCc1ccc(/C=C/c2c([N+](=O)[O-])c(=O)n(C)c(=O)n2C)cc1,inactive
17,Cc1cc(N/N=C/c2c(O)ccc3ccccc23)nc(-c2ccccc2O)n1,7.57 µM (active)
18,COc1nc2ccc(C)cc2cc1-c1noc(-c2ccccc2)n1,inactive
19,Cc1ccc(S(=O)(=O)c2nc(S(C)(=O)=O)sc2N2CCN(C)CC2)cc1,inactive
20,O=C(C=Cc1ccco1)c1ccc2ccccc2c1,0.239 µM (active)
21,COc1cccc(C(=O)Oc2ccccc2/C=C\C(=O)c2cc3ccccc3o2)c1,1.51 µM (active)
22,COc1cc2c(cc1OC)/C(=C/c1ccc(Cl)cc1)C(=O)OC2,inactive
23,Oc1ccc(Cl)cc1-c1cc(-c2ccco2)[nH]n1,13.5 µM (active)

row,Structure (SMILES),Potency
1,Cc1ccc2nc(N(CCN(C)C)C(=O)/C=C/c3cccs3)sc2c1,inactive
2,O=[N+]([O-])c1cccc(-c2cnc3ccccc3n2)c1,inactive
3,COC(=O)c1ccsc1NC(=O)CSc1nnnn1Cc1ccccc1,inactive
4,CC1=NC(=O)C(N=Nc2cccc(O)c2)N1c1ccccc1 (stereo not drawn),3.79 µM (active)
5,COC(=O)c1ccccc1NC(=O)COCc1cc(-c2cccs2)on1,inactive
6,COc1ccc(Cl)cc1NC(=O)c1cc(C)no1,inactive
7,Cc1csc(NC(=O)/C=C/c2ccco2)n1,3.01 µM (active)
8,COC(=O)c1ccccc1NC(=O)c1cccs1,inactive
9,CC(=O)Nc1ccc(S(=O)(=O)c2ccnc3cc(Cl)ccc23)cc1,inactive
10,N#Cc1nc(-c2ccco2)oc1N1CCCC1,inactive
11,O=C(N/N=C/c1ccc(Br)s1)c1cccs1,6.75 µM (active)
12,c1coc(-c2ccnc(-n3cccc3)n2)c1,15.1 µM (active)
13,c1ccc(-c2ccc3c(c2)NC(C2Nc4cc(-c5ccccc5)ccc4O2)O3)cc1 (stereo not drawn),inactive
14,Cc1cc(C)c(-n2c(SCCS(=O)(=O)c3ccc(F)cc3)n[nH]c2=O)c(C)c1,inactive
15,NC(=O)c1nc(Nc2ccccc2)sc1NC(=O)c1ccccc1Br,inactive
16,O=C1CC(C(=O)Nc2ccc(Br)cc2)S/C(=N\N=C\c2ccco2)N1 (stereo not drawn),inactive
17,Cc1ccc(S(=O)(=O)c2nc(S(C)(=O)=O)sc2N2CCOCC2)cc1,inactive
18,COc1ccc(OC)c(C(=O)Nc2c(O)ccc3ccccc23)c1,15.1 µM (active)
19,O=C(Nc1cc2nn(-c3ccccc3)nc2cc1Cl)c1ccco1,0.849 µM (active)
20,O=C(/C=C/c1ccco1)Nc1ccc(Cl)c(-c2nc3cc(Cl)ccc3o2)c1,10.7 µM (active)
21,COc1ccc(-c2cc3ccccc3oc2=O)cc1NC(=O)c1ccc([N+](=O)[O-])o1,inactive
